Measured values reported in PubChem BioAssay AID1259251 (The Scripps Research Institute Molecular Screening Center, 2017).
Out of some 30,000 compounds screened, about 580 (1.9%) were called active. Rule as the data show it: active = inhibition above about 43%; inactive = the rest. For the sample, actives were picked, then their nearest neighbours and some compounds at random.

The compounds below were run against Serine/threonine-protein kinase ULK1 (Homo sapiens) (UniProt O75385) (assay: inhibition of human autophagy kinase ULK1 – biochemical, AlphaScreen, primary screen (AID 1259251;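 also: 0% = median of compound wells and 100% = no enzyme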)). Conditions: AlphaScreen Atg13 phosphorylation by ULK1, luminescence; at 5.96 µM; stronger effect = higher value.
Serine/threonine-protein kinase ULK1 (Homo sapiens), sequence (O75385 whole entry, looked up): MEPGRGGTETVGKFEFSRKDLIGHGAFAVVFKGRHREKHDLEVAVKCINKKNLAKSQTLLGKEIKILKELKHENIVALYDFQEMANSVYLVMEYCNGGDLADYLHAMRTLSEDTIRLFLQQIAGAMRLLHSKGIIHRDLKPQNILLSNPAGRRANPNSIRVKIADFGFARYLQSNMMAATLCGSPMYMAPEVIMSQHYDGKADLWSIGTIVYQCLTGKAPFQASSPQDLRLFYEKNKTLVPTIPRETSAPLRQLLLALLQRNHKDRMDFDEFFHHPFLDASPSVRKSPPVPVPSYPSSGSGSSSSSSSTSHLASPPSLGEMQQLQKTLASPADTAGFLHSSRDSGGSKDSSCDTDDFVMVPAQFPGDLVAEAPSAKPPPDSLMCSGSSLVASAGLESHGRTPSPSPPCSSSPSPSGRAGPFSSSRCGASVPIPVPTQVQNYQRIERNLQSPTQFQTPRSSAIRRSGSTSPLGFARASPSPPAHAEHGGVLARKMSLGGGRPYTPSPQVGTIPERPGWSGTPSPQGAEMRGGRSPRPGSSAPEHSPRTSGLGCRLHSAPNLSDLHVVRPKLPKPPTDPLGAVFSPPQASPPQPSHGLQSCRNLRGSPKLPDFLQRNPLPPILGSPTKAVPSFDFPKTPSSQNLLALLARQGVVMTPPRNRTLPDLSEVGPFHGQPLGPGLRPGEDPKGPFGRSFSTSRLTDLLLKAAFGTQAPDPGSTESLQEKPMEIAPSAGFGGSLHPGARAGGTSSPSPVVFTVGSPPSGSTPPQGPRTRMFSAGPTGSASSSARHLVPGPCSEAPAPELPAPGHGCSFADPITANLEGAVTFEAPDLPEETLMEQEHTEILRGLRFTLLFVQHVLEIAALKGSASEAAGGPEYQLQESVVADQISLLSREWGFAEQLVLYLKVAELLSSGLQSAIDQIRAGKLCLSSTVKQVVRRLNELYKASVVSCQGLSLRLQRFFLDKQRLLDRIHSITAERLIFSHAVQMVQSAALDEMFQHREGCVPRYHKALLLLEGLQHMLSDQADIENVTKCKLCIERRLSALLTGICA
`O=C(NC1CC1)c1cccc(Nc2cccnc2)n1` was tested, and the inhibition was -1.02% (inactive). `CCN(CC)CCNC(=O)c1ccc(Nc2cc(Nc3ccccc3C(=O)NC)c(C(F)(F)F)cn2)nc1` was tested, and the inhibition was 92.4% (active). `COc1cc2nc(-c3cccc(N)c3)nc(NCCN3CCOCC3)c2cc1OC` was tested, and the inhibition was -4.6% (inactive). In the case of `N#Cc1cccc(C[C@H](N)c2nc3ccc(-c4ccncc4)cc3[nH]2)c1`, the inhibition was 7.99% (inactive). In the case of `O=C(Nc1ccc(N2CCOCC2)cc1)c1csc(Nc2ccc(-n3ccnc3)cc2)n1`, the inhibition was 47.9% (active). `O=C1CCCN1CCn1cnc2c(NCc3cccc(C(F)(F)F)c3)nc(Nc3nccc4ccccc34)nc21` was tested, and the inhibition was -5.58% (inactive). For `COc1ccc(CCNc2nc(Nc3ncccn3)nc3c2ncn3CCN2CCCC2=O)cc1`, the inhibition was 27.6% (inactive). For `Cc1nc(C)n(-c2ccc(Nc3cc(-n4ccnn4)ccn3)cc2)n1`, the inhibition was -1.71% (inactive). `COc1ccc(Oc2ncc(-c3ccc(OC)cc3)cn2)cc1` was tested, and the inhibition was -2.6% (inactive). For `COc1cc(N2CCOCC2)ccc1Nc1cc(Nc2ccccc2-n2cccn2)c(C(F)(F)F)cn1`, the inhibition was 77% (active). For `Cn1c(Nc2nc3ccc(C(=O)NCCO)cc3s2)nc2ccccc21`, the inhibition was 20.6% (inactive). For `COc1cccc(C(=O)Nc2nc3ccc(-c4ccncc4)cc3s2)c1`, the inhibition was 14.9% (inactive). `COc1cc(Nc2cc(N3CCN(Cc4ccc5c(c4)OCO5)CC3)ncn2)cc(OC)c1OC` was tested, and the inhibition was -5.38% (inactive). `Cn1c(Nc2nc(NCc3cccc(C(F)(F)F)c3)c3ncn(C4CCCCC4)c3n2)nc2ccccc21` was tested, and the inhibition was 8.91% (inactive). `CCOC(=O)c1cc[n+](CC(=O)c2ccc(NC(=O)c3ccccc3)cc2)cc1` was tested, and the inhibition was 3.76% (inactive). `CCCNc1nc(NCc2cccnc2)nc2c1ncn2Cc1ccc(C(F)(F)F)cc1` was tested, and the inhibition was -9.26% (inactive). For `CN(C)c1cccc(Nc2nc(NCCO)c3[nH]cnc3n2)c1`, the inhibition was 15.6% (inactive). In the case of `CC(C)NC(=O)c1cccc(Nc2nccc(-c3ccc4nc(C5CC5)nc(N5CCCC5)c4c3)n2)c1`, the inhibition was -33.9% (inactive). For `O=C1NC(=S)NC(=O)C1=Cc1ccc(-c2ccc([N+](=O)[O-])c(Cl)c2)o1`, the inhibition was 24.2% (inactive). With `Cc1cnc(-c2c(C)nn(C)c2C)nc1NCCN1CCOCC1` the inhibition was 3.9% (inactive). With `FC(F)(F)c1ccc(Cn2cnc3c(Nc4ccccc4)nc(N4CCN(c5ccccn5)CC4)nc32)cc1` the inhibition was -7.96% (inactive). In the case of `CC(=O)c1cccc(-c2nccc(Nc3ccccc3)n2)c1`, the inhibition was -2.99% (inactive). With `Cn1cc(-c2cc(Nc3ccc(-n4cnc(N5CCC(O)CC5)n4)cc3)ncc2Cl)cn1` the inhibition was -17% (inactive). With `Cc1cnc(Nc2ccc(N3CCOCC3)cc2)nc1Nc1ccccc1-c1ncn[nH]1` the inhibition was 70.3% (active). With `O=C1Cc2cc(Nc3cc(Nc4ccccn4)c(C(F)(F)F)cn3)ccc2N1` the inhibition was 38.2% (inactive). With `COc1cccc(CN(CCN(C)C)C(=O)c2cn3cc(-c4ccnc(N)n4)ccc3n2)c1` the inhibition was 0.96% (inactive). With `CC(NC(=O)C(C(=O)c1ccccc1)n1ccccc1=O)c1ccccc1` (stereo not given) the inhibition was 1.21% (inactive).
